# Results from PubChem BioAssay (NCATS).
# Results filed as inconclusive are left out. A call without a number means that no potency is given here. A number with no mark means an inactive call. Activity calls are given as the source filed them. Calls follow the shape of the dose curve; as a rule, active = well fitted curve in the direction sought with a large enough effect; inconclusive = small, poorly fitted or top-dose-only effect, or another doubt; inactive = no such curve, though single readings can be large; an effect the other way counts as inactive or inconclusive.
# Legend:
# JEG-3 = assay: Primary qHTS to identify gynecologic anti-cancer compounds using libraries of approved drugs and bioactive compounds (AID 1345084); details: Gynecologic cancer cell panel viability, ATPlite luminescence, 48 h; series mostly up to 57.5 µM; also: nearly all actives have a fitted effect of over 55% in size
# Summary of the method: (§1)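 ATP-based viability (ATPlite), 1,000 cells/well, 16 h pre-incubation, 48 h compound at 37 C, 5% CO2, 15 min RT before read.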
# OV90 = assay: as above; details: Gynecologic cancer cell panel viability, ATPlite luminescence, 48 h; series mostly up to 57.5 µM
# Summary of the method: as §1
# PA-1 = assay: as above; details: Gynecologic cancer cell panel viability, ATPlite luminescence, 48 h; series mostly up to 57.5 µM
# Summary of the method: as §1
# SKOV3 = assay: as above; details: Gynecologic cancer cell panel viability, ATPlite luminescence, 48 h; series mostly up to 57.5 µM
# Summary of the method: as §1
# Tov-21-G = assay: as above; details: Gynecologic cancer cell panel viability, ATPlite luminescence, 48 h; series mostly up to 57.5 µM
# Summary of the method: as §1
# Tov112D = assay: as above; details: Gynecologic cancer cell panel viability, ATPlite luminescence, 48 h; series mostly up to 57.5 µM
# Summary of the method: as §1
# [1] = Drug repurposing screens with cells derived from glioblastoma tumor samples (AID 1345199); details: GBM patient neurospheres viability, ATP luminescence, 48 h; also: nearly all actives have a fitted effect of over 40% in size; also: potency is read from the fitted curve at half-maximal effect
# Summary of the method: (§2)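 Four patient lines of CD133+ GBM neurospheres were screened at several concentrations; hits were retested in those lines plus three slower-growing GBM lines, using 48-hour treatment and ATP-based viability.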
# astro = assay: as above; details: viability, ATP luminescence, 48 h; series mostly up to 45.9 µM
# Summary of the method: as §2
smiles,measurement,setting,value
Nc1ncnc2c1ncn2[C@H]1CCCO1,Potency,JEG-3,inactive
same,Potency,OV90,inactive
same,Potency,PA-1,inactive
same,Potency,SKOV3,inactive
same,Potency,Tov-21-G,inactive
same,Potency,Tov112D,inactive
O=C1C[C@@H](c2ccc(O)cc2)Oc2cc(O)ccc21,Potency,JEG-3,inactive
same,Potency,OV90,inactive
same,Potency,PA-1,inactive
same,Potency,SKOV3,inactive
same,Potency,Tov-21-G,inactive
same,Potency,Tov112D,inactive
C=CC1(C)C=C2C(O)CC3C(C)(C(=O)O)CCCC3(C)C2CC1 (centres undefined),Potency,JEG-3,inactive
same,Potency,OV90,inactive
same,Potency,PA-1,inactive
same,Potency,SKOV3,inactive
same,Potency,Tov-21-G,inactive
same,Potency,Tov112D,inactive
CC[C@H]1OC(=O)C[C@@H](O)[C@H](C)[C@@H](O[C@@H]2O[C@H](C)[C@@H](O)[C@H](N(C)C)[C@H]2O)[C@@H](CCN2C[C@H](C)C[C@H](C)C2)C[C@@H](C)C(=O)/C=C/C(C)=C/[C@@H]1CO[C@@H]1O[C@H](C)[C@@H](O)[C@@H](OC)[C@H]1OC,Potency,JEG-3,inactive
same,Potency,OV90,inactive
same,Potency,PA-1,inactive
same,Potency,SKOV3,inactive
same,Potency,Tov-21-G,inactive
same,Potency,Tov112D,inactive
same,"activity, negative = cell killing","[1]; at 45.9 µM (top of the series), tumour line B",-3.99%
same,"activity, negative = cell killing","[1]; at 45.9 µM (top of the series), tumour line D",-15.7%
same,"activity, negative = cell killing","[1]; at 46.1 µM (top of the series), tumour line C",-6.47%
same,Potency,[1]; tumour line A,22.4 µM (active)
same,Potency,astro,inactive
COc1cc(/C=C/C(=O)O[C@H]2[C@H](O)[C@@H](CO)O[C@@]2(CO)O[C@H]2O[C@H](COC(=O)c3ccc(O)cc3)[C@@H](O)[C@H](O)[C@H]2O)cc(OC)c1OC,Potency,JEG-3,inactive
same,Potency,OV90,inactive
same,Potency,PA-1,inactive
same,Potency,Tov-21-G,inactive
same,Potency,Tov112D,inactive
CC(=O)NCCCCn1c2c(c3ccccc31)C(=O)NCC2,Potency,JEG-3,inactive
same,Potency,OV90,inactive
same,Potency,PA-1,inactive
same,Potency,Tov-21-G,inactive
same,Potency,Tov112D,inactive
Cn1c(=O)cc(N2CCCC(N)C2)n(Cc2ccccc2C#N)c1=O (centres undefined),Potency,JEG-3,inactive
same,Potency,OV90,inactive
same,Potency,PA-1,inactive
same,Potency,SKOV3,inactive
same,Potency,Tov112D,inactive
CCOC(=O)N1CCC(NCCNC(=O)c2ccccc2C)CC1,Potency,JEG-3,inactive
same,Potency,OV90,inactive
same,Potency,PA-1,inactive
same,Potency,Tov-21-G,inactive
same,Potency,Tov112D,inactive
COc1cc(CC(COC2OC(CO)C(O)C(O)C2O)c2cc(/C=C/CO)cc(OC)c2O)ccc1O (centres undefined),Potency,JEG-3,inactive
same,Potency,OV90,inactive
same,Potency,PA-1,inactive
same,Potency,Tov-21-G,inactive
same,Potency,Tov112D,inactive
COc1cc(/C=C/CO)ccc1O[C@@H]1O[C@H](CO)[C@@H](O)[C@H](O)[C@H]1O,Potency,JEG-3,inactive
same,Potency,OV90,inactive
same,Potency,PA-1,inactive
same,Potency,Tov-21-G,inactive
same,Potency,Tov112D,inactive
O=C(c1ccc(NS(=O)(=O)c2cccc3cccnc23)cc1)N1CCN(CC2CC2)CC1,Potency,JEG-3,inactive
same,Potency,OV90,inactive
same,Potency,PA-1,inactive
same,Potency,Tov-21-G,inactive
same,Potency,Tov112D,inactive
O=C(/C=C/c1c(C(=O)O)[nH]c2cc(Cl)cc(Cl)c12)Nc1ccccc1,Potency,JEG-3,inactive
same,Potency,OV90,inactive
same,Potency,PA-1,inactive
same,Potency,Tov-21-G,inactive
same,Potency,Tov112D,inactive
CCCOc1ccn2c(C(C)=O)cc(-c3ccccc3S(C)(=O)=O)c2c1,Potency,JEG-3,inactive
same,Potency,OV90,inactive
same,Potency,PA-1,inactive
same,Potency,Tov-21-G,inactive
same,Potency,Tov112D,inactive
CC(=O)OCC1=C[C@H](O)[C@@H]2C(C(=O)O)=CO[C@@H](O[C@@H]3O[C@H](CO)[C@@H](O)[C@H](O)[C@H]3O)[C@H]12,Potency,JEG-3,inactive
same,Potency,OV90,inactive
same,Potency,PA-1,inactive
same,Potency,Tov-21-G,inactive
same,Potency,Tov112D,inactive
CCC(C)C(=O)O[C@@H]1[C@@H](O)[C@@H](O[C@H]2O[C@H](CO)[C@@H](O)[C@H](O)[C@H]2O)O[C@H](CO)[C@H]1O (some centres undefined),Potency,JEG-3,inactive
same,Potency,OV90,inactive
same,Potency,PA-1,inactive
same,Potency,Tov-21-G,inactive
same,Potency,Tov112D,inactive
C=CCc1ccc(O[C@@H]2O[C@H](CO)[C@@H](O)[C@H](O)[C@H]2O)c(OC)c1,Potency,JEG-3,inactive
same,Potency,OV90,inactive
same,Potency,PA-1,inactive
same,Potency,Tov-21-G,inactive
same,Potency,Tov112D,inactive
COc1cc(C)c(C(=O)O[C@H]2[C@@H](O)[C@H](n3ccc(=O)[nH]c3=O)O[C@@H]2CO)c(OC)c1,Potency,JEG-3,inactive
same,Potency,OV90,inactive
same,Potency,PA-1,inactive
same,Potency,Tov-21-G,inactive
same,Potency,Tov112D,inactive
CC1(C)OC(=O)C(OCC2CC2)=C1c1ccc(S(C)(=O)=O)cc1,Potency,JEG-3,inactive
same,Potency,OV90,inactive
same,Potency,PA-1,inactive
same,Potency,Tov-21-G,inactive
same,Potency,Tov112D,inactive
C=C1CC[C@@H]2[C@](C)(CC[C@H](O)[C@@]2(C)CCC=C(C)C)[C@@H]1Cc1c[nH]c2ccccc12,Potency,JEG-3,inactive
same,Potency,OV90,inactive
same,Potency,PA-1,inactive
same,Potency,Tov-21-G,inactive
same,Potency,Tov112D,inactive
CNC(=O)O[C@H]1COc2ccc(N3CCN(C4COC4)CC3)cc2[C@@H]1NC(=O)c1ccc(F)cc1,Potency,JEG-3,inactive
same,Potency,OV90,inactive
same,Potency,PA-1,inactive
same,Potency,Tov-21-G,inactive
same,Potency,Tov112D,inactive
